Source: PubChem BioAssay
M18AAP inhibitor – PfM18AAP inhibitors, malaria aminopeptidase, primary screen, biochemical, QFRET, recombinant enzyme | actives 1.2% (n = 290,000) | H-Glu-NHMec fluorogenic cleavage | inhibition, % at 7.35 µM;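 active means inhibition above the campaign mean inhibition over all tested compounds plus 3 SD, cut at about 28% in these data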;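 further: 0% = plate median of test compound wells and 100% = 2 mM ZnCl2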
APOBEC3A inh – APOBEC3A ssDNA deaminase inhibitors, primary screen, selectivity assay for APOBEC3G inhibitor project, biochemical, FAM/TAMRA oligo cleavage fluorescence; DNA dC->dU-editing enzyme APOBEC-3A (Homo sapiens), P31941; recombinant A3A, FAM/TAMRA ssDNA deamination fluorescence; inhibition, % at 20 µM; actives 0.41% (n = 330,000);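 active means at least 40% inhibition at 20 µM here, with at most 30% in a related deaminase screen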;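 further: plate controls were A3A with DMSO for no effect and wells lacking A3A enzyme for full effect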
Target sequence (P31941 whole entry, looked up): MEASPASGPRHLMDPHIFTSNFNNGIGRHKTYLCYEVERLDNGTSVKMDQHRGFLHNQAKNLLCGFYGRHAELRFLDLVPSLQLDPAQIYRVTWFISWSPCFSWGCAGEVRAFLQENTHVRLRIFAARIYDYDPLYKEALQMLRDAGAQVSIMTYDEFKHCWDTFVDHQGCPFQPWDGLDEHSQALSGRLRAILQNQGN
PfG6PD inh – PfG6PD enzyme inhibitors, primary screen, biochemical, fluorescence intensity, uHTS; glucose-6-phosphate dehydrogenase-6-phosphogluconolactonase (Plasmodium falciparum 3D7); PfGluPho enzyme, NADPH resazurin-diaphorase fluorescence; inhibition, % at 20 µM; actives 0.78% (n = 350,000); AID 504690, 2011;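 active means inhibition reaching at least a set limit at 20 µM in the primary screen, cut at about 59% in these data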;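 further: 0% = DMSO wells with substrate and 100% = DMSO wells lacking glucose-6-phosphate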
APOBEC3G inh – APOBEC3G DNA deaminase inhibitors, primary screen, biochemical, fluorescence, single-stranded DNA substrate, uHTS. DNA dC->dU-editing enzyme APOBEC-3G (Homo sapiens), Q9HC16. recombinant A3G, ssDNA deamination FAM/TAMRA fluorescence. inhibition, % at 20 µM. actives 0.28% (n = 330,000);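 active means inhibition of at least 40% at 20 µM, with no more than 30% in the related APOBEC3A deaminase screen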;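 further: plate controls were DMSO wells with A3G for no effect and wells lacking A3G enzyme for full effect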
Target sequence (Q9HC16 whole entry, looked up): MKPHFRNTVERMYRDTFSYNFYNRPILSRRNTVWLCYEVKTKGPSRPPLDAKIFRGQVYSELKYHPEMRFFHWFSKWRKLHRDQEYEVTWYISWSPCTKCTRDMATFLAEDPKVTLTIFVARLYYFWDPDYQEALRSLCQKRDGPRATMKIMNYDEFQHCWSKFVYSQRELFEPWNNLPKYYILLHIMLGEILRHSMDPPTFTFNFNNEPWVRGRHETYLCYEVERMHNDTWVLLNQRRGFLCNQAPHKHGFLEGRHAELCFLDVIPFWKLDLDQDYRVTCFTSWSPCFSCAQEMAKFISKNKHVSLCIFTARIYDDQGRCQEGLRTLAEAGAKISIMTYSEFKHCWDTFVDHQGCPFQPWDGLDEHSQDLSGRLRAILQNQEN
CR mimetic SO – reduction of superoxide in aged yeast, primary screen, HTS | S. cerevisiae aged cells, superoxide DHE fluorescence; hits give low values | superoxide response (% of plate mean), % at 10 µM | actives 0.18% (n = 330,000) | AID 2690, 2010;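 active means superoxide response under a set limit, about three screen SD below normal, cut at about 65% in these data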;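 further: yeast aged for seven days with compound at 30 °C before DHE staining; 100% = average MFI of all compound-treated wells on the plate with controls excluded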
APOBEC3A confirm – APOBEC3A deaminase inhibitors, retest, confirmation, selectivity assay for APOBEC3G inhibitor project, biochemical, single concentration, fluorescence readout; shares compounds with APOBEC3A inh; actives 63% (n = 1,400); inhibition, % at 20 µM; recombinant A3A, ssDNA deaminase UDG fluorescence assay;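 active means inhibition reaching a set limit, 80% of the first screen's cutoff, at 20 µM in any replicate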;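 further: plate controls were DMSO wells with A3A for no effect and wells lacking A3A enzyme for full effect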
UDG A3A counter – E. coli UDG inhibitors, confirmation, counter-screen for APOBEC3A inhibitor project, biochemical, single concentration, fluorescence, FAM/TAMRA oligo; shares compounds with APOBEC3A inh; UDG counterscreen, FAM/TAMRA uracil oligo fluorescence; inhibition, % at 20 µM; 1,000 tested, under 10 active; AID 504714, 2011; call rule not given here
* = called active by the depositor; . = no result given. This is a sample that favours compounds with a hit; in the whole collection about 2.4% have one here.

SMILES	M18AAP inhibitor	APOBEC3A inh	PfG6PD inh	APOBEC3G inh	CR mimetic SO	APOBEC3A confirm	UDG A3A counter
COC(=O)c1ccccc1NC(=O)c1noc2c1CCC2	.	59.3*	0.9	22.6	108.2	46.7*	.
CCCOc1ccc(/C=c2\sc3nc(-c4ccco4)nn3c2=O)cc1OCC	-1.7	74.0*	-4.0	21.3	148.7	29.7*	-3.1
CCc1nc(SCC(=O)c2ccccc2)c2c(=O)n(C)c(=O)n(C)c2n1	5.3	4.4	57.9	1.2	102.5	.	.
COc1ccc(Cl)cc1NC(=O)CN1CCN(Cc2ccccc2)CC1	4.4	-4.5	-0.4	-3.6	102.3	.	.
COc1cc(C(=S)N2CCCCC2)ccc1OCC(=O)Nc1ccccc1Cl	3.0	-0.6	-3.9	-7.1	95.4	.	.
C=CCn1c(-c2ccccc2)n[nH]c1=S	13.8	-3.1	26.9	23.2	94.2	.	.
CCN1CCN(c2ccc(S(=O)(=O)N3CCCCC3)cc2NC(=O)/C=C/c2ccc(F)cc2)CC1	.	61.1*	22.4	22.0	84.1	64.4*	0.4
O=C(NNc1nc2c(F)cc(F)cc2s1)C1COc2ccccc2O1 (stereo unspecified)	0.1	-7.6	15.6	-20.1	106.1	.	.
O=c1cccc2n1Cc1cc3ccccc3nc1-2	-4.5	48.7*	0.0	2.4	105.4	25.8	.
O=C(CSc1nnnn1-c1ccccc1)N1CCc2ccccc21	-0.9	41.3*	15.8	16.9	95.1	62.0*	-2.1
Nc1cc(N)nc(SCC(=O)Nc2ccc(Br)cc2Cl)n1	.	58.4*	-2.8	17.5	82.9	55.6*	-2.0
CCC1=[N+](C)CCn2c(C)ccc21	15.1	64.0*	12.8	26.6	122.0	76.1*	4.1
Cc1ccc(OCCSc2nc3ccccc3n2CC(=O)O)cc1C	-1.8	0.3	-19.2	0.6	109.3	.	.
O=C(CSc1nnc(COc2ccccc2Cl)o1)NC(=O)NCc1ccco1	6.2	58.7*	24.4	23.1	89.8	22.1*	-0.8
C/C(=N\NC(=O)c1cc(O)ccc1O)c1cccc(NC(=O)c2cccc(Cl)c2)c1	15.5	16.8	20.6	11.0	99.6	.	.
CCOc1cc(N2CCOCC2)c(OCC)cc1NS(=O)(=O)c1ccc(Cl)s1	7.1	59.6*	12.2	9.4	135.3	21.4	.
COc1ccccc1-c1noc(CCC(=O)NC2CCCC2)n1	0.4	44.7*	5.4	-10.2	101.2	1.1	-0.5
O=C(Nc1ccc(-c2ccccc2)cc1)c1ccco1	-2.3	42.1*	-9.2	22.5	96.2	25.7	.
CC(CC(=O)Nc1cccc(S(=O)(=O)N2CCCCC2)c1)c1ccccc1 (stereo unspecified)	.	40.4*	4.9	11.3	95.3	23.0	.
O=C(COc1ccccc1)NNc1nc2c(F)cc(F)cc2s1	2.4	1.1	7.9	-1.4	110.2	.	.
CSCC[C@H](NC(=O)c1ccc(Cl)c(S(=O)(=O)N2CCCC2)c1)c1nc2ccccc2[nH]1	4.8	45.0*	-11.9	10.9	104.4	54.3*	1.5
COCCn1nnnc1CN(CCc1ccccc1)Cc1cc2cc(OC)ccc2[nH]c1=O	1.8	10.7	-5.8	3.7	85.8	.	.
COc1ccccc1OCC(=O)N/N=C/C=C/c1ccc([N+](=O)[O-])o1	7.6	44.6*	21.6	23.2	108.7	19.0*	-2.6
CCOC(=O)c1cc2c(c(-c3ccccc3)n1)[C@H](CCO)N(S(=O)(=O)C(C)(C)C)C2	.	.	8.4	.	.	.	.
Cc1csc(NC(=O)CSc2nnc(-c3cc(C)on3)o2)n1	19.1	1.4	-12.2	-0.6	82.1	.	.
SMILES	M18AAP inhibitor	APOBEC3A inh	PfG6PD inh	APOBEC3G inh	CR mimetic SO	APOBEC3A confirm	UDG A3A counter
COc1cc(/C=C(/C#N)C(=O)NCCCc2ccccc2)ccc1OCC(=O)O	7.2	40.4*	-17.4	11.0	99.6	67.3*	0.8
CS(=O)(=O)c1nc(-c2ccc(Br)cc2)n[nH]1	2.4	41.5*	-14.4	-10.8	115.9	17.7	0.5
O=C(CN1C(=O)NC(c2ccc(F)cc2)C1=O)NC1CCCCC1 (stereo unspecified)	.	-1.1	7.3	-6.7	82.3	.	.
CCN(CC)c1ccc(-n2c(O)c(C=C3N=c4ccccc4=N3)sc2=S)cc1	-0.1	-2.5	10.5	-6.5	91.0	.	.
CCc1ccccc1NC(=O)c1cc2ncc(Br)cn2n1	-1.4	41.5*	4.7	-1.3	117.3	8.3	-1.9
C[n+]1ccc(/C=C/c2ccc(Br)cc2)cc1	-0.2	50.9*	20.7	21.5	100.4	81.6*	-34.5
N#C/C(=C\c1c(N2CCCCCC2)nc2ccccn2c1=O)C(=O)NC1CCS(=O)(=O)C1 (stereo unspecified)	1.8	44.2*	-2.4	-8.8	106.6	-3.5	-2.1
O=C1CSC(c2ccccc2F)N1 (stereo unspecified)	-11.7	-0.1	3.3	0.5	105.0	.	.
Cc1[nH]c(=O)c(C#N)c(C)c1CCC(=O)NCc1ccc(Cl)cc1	5.9	70.6*	6.4	-6.2	73.2	5.6	2.1
O=C1C2CC=CCC2C(=O)N1Cc1ccccc1 (stereo unspecified)	14.4	-0.9	-4.4	-2.0	107.8	.	.
COC(=O)c1ccc(-n2c(CCC(=O)O)ccc2-c2ccccc2)cc1	-0.6	-2.1	-27.1	-0.2	109.0	.	.
Cc1cccc(N(CC(=O)NCCc2ccccc2)C(=O)c2csnn2)c1	-0.4	-5.5	3.6	-6.2	100.2	.	.
CCSc1ccc2cc(OC)ccc2[n+]1CC	-4.0	78.1*	8.8	28.4	80.7	69.7*	-3.1
O=C(COc1ccc(Br)cc1Br)NN1C(=O)c2ccccc2C1=O	.	55.2*	-14.6	-8.6	98.8	11.1*	8.3
